HepG2 tox = qHTS for Inhibitors of TGF-b: Cytotox Counterscreen; HepG2 CAGA-GFP viability, ATP luminescence, 18 h; Potency, µM (series often up to 46.1 µM), most hits filed as cytotoxic; hit rate 0.76% among 410,000
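CellTiter-Glo luminescence gave cytotoxicity after 18 hours at 37 degrees C. The cells were HepG2 CAGA-GFP in 1% FBS DMEM, stimulated with 500 pg/mL TGF-beta after compound addition. %Activity was normalised to no-cell wells (complete cell-killing) and DMSO (no toxicity), and curves were fitted and classified.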
TDP1 cell CPT = qHTS for Inhibitors of human tyrosyl-DNA phosphodiesterase 1 (TDP1): qHTS in cells in presence of CPT | hit rate 12% among 420,000 | Potency, µM (series often up to 46.2 µM), actives largely listed as inhibitors | chicken DT40 Tdp1-/-;hTDP1 cells + 20 nM CPT, ATP luminescence, 48 h; also: nearly all actives have a fitted effect of over 55% in size
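Chicken DT40 Tdp1-/- cells stably complemented with human TDP1 were seeded at 400 cells/well in medium containing 20 nM camptothecin, exposed to pin-transferred compounds, and grown at 37 °C for at least 48 hr. Viability was read as ATP luminescence.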
HT1080-NT tox = qHTS for induction of synthetic lethality in tumor cells producing 2HG: qHTS for the HT-1080-NT fibrosarcoma cell line; hit rate 1.6% among 360,000; HT-1080-NT fibrosarcoma viability, CellTiter-Glo ATP luminescence, 48 h; Potency, µM (top dose mostly 46.1 µM), hits mostly cytotoxic;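 also: NT is the 2HG producing partner of a matched IDH1 knockdown line; nearly all actives have a fitted effect of over 55% in size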
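A 48-hour cytotoxicity screen used HT-1080-NT cells plated 2 hours before compound delivery. ATP-based CellTiter-Glo luminescence measured viability, normalized to DMSO and no-cell controls.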
TGFb SMAD3 inh = qHTS for Inhibitors of TGF-b. AID 588855, 2011. HepG2 CAGA-GFP TGF-b/SMAD3 reporter, GFP fluorescence, 18 h; TGF-beta stimulated, 500 pg/mL final. hit rate 1.2% among 410,000. Potency, µM (top dose mostly 46.1 µM), usual class: inhibitors; also: nearly all actives have a fitted effect of over 65% in size
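Smad-responsive CAGA-GFP expression was quantified in HEPG2 cells exposed to compounds and 500 pg/mL final TGF-beta for 18 h at 37 degrees C; unstimulated wells defined full inhibition.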
HT1080 IDH1KD tx = qHTS for induction of synthetic lethality in tumor cells producing 2HG: qHTS for the HT-1080-IDH1KD cell line; hit rate 2% among 360,000; HT-1080 IDH1 knockdown viability, ATP luminescence, 48 h; Potency, µM (series often up to 46.1 µM), usual class: cytotoxic
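Luminescent ATP read-out (CellTiter-Glo, 10 min at room temperature) after 48 h compound exposure at 37 °C gave viability of IDH1-knockdown HT-1080 cells. Activity was normalised to DMSO and cell-free wells, then fitted as concentration-response curves.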
TDP1 cell noCPT = qHTS for Inhibitors of human tyrosyl-DNA phosphodiesterase 1 (TDP1): qHTS in cells in absence of CPT; DT40 Tdp1-/- hTDP1 cells, no CPT, ATP luminescence, 48 h; Potency, µM (titrated, usually from 46.2 µM), actives largely listed as inhibitors; hit rate 15% among 420,000; AID 686978, 2013; also: nearly all actives have a fitted effect of over 55% in size
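Seeded 400 DT40-hTDP1 cells/well (vehicle DMSO, no 20 nM CPT); pinned compounds; ≥48 hr at 37 °C; CellTiter-Glo luminescence as viability measure.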
Each line names hits and unclear results; the compound was inactive in the other large screens. A selection: hits, their analogues and other compounds. The true share with any hit is near 17%. Calls follow the shape of the dose curve; as a rule, active = well fitted curve in the direction sought with a large enough effect; inconclusive = small, poorly fitted or top-dose-only effect, or another doubt; inactive = no such curve, though single readings can be large; an effect the other way counts as inactive or inconclusive.

CCCCNC(=O)C1(C)CCC(=O)N1CCOC (stereo not drawn)	none
COc1cccc(OC)c1C(=O)OCC(=O)N1CCC(Cc2ccccc2)CC1	none
CCCCC(=O)Nc1ccc(C(=O)OCc2cc(=O)n3ccsc3n2)cc1	TDP1 cell CPT inconclusive, TDP1 cell noCPT 16µM (no result: HT1080-NT tox, HT1080 IDH1KD tx)
C[C@@H](C(=O)O)[C@@H]1C[C@@]1(C)[C@@H](NC(=O)OCc1ccccc1)c1ccccc1	none
Cc1ccc(/C=C/C(=O)NCCc2c[nH]c3ccccc23)o1	none
N#C/C(=N\Nc1ccc(Cl)cc1)C(N)=S	TDP1 cell CPT 5.8µM, HT1080-NT tox 9.2µM, TGFb SMAD3 inh inconclusive, HT1080 IDH1KD tx 2.3µM, TDP1 cell noCPT 5.8µM
COc1ccc(NC(=O)CCc2c(C)nn(-c3ccc(N4CCCC4)nn3)c2C)cc1Cl	TDP1 cell CPT inconclusive, TGFb SMAD3 inh inconclusive, TDP1 cell noCPT 16.4µM (no result: HT1080-NT tox, HT1080 IDH1KD tx)
CC(C)C(C=Cc1ccccc1)=NNS(=O)(=O)c1ccccc1	TDP1 cell CPT 8.2µM
O=C(NC(Cc1ccccc1)C(=O)O)c1cccnc1Cl (stereo not drawn)	none
CCCN1CCC(=O)NC1=S	none
CCSC1=C(C#N)C(c2cccs2)C(C(=O)OC)=C(C)N1 (stereo not drawn)	TDP1 cell noCPT inconclusive
c1ccc(Cn2nnnc2C(c2ccccc2)N2CCN(c3nc4ccccc4s3)CC2)cc1 (stereo not drawn)	TDP1 cell CPT inconclusive, TDP1 cell noCPT inconclusive
CC(=O)c1ccc(N2CCN(C(=O)c3cn(Cc4ccccc4)nc3-c3cccnc3)CC2)c(F)c1	TDP1 cell CPT inconclusive, HT1080 IDH1KD tx inconclusive, TDP1 cell noCPT 23.1µM
COc1ccccc1NC(=S)N(Cc1ccccc1)Cc1cccs1	none
COc1ccc(NC(=S)NNC(=O)c2ccco2)c(OC)c1	none
CCOC(=O)C1CCN(C(=O)c2cc3c(C)cc(C)cc3[nH]2)CC1	HT1080-NT tox inconclusive, TDP1 cell noCPT inconclusive
Cc1ccc(C2CC(=O)c3cnc(N4CCc5ccccc5C4)nc3C2)cc1 (stereo not drawn)	TDP1 cell CPT inconclusive, TDP1 cell noCPT 18µM
COc1ccc(CNCC(O)(c2ccc(F)cc2)c2ccc(F)cc2)cc1	TDP1 cell CPT inconclusive, HT1080-NT tox inconclusive, HT1080 IDH1KD tx inconclusive, TDP1 cell noCPT 13µM
O=C(c1ccco1)N1N=C(c2ccccc2)CC1c1ccc2nccnc2c1 (stereo not drawn)	TDP1 cell CPT inconclusive, TDP1 cell noCPT inconclusive
CCOC(=O)c1ccccc1NC(=O)c1ccc2c(Cl)c3c(nc2c1)CCC3	none (no result: HT1080-NT tox, HT1080 IDH1KD tx)
O=C(CN1CCN(C(=O)c2ccc(-c3nc4ccccc4s3)o2)CC1)Nc1ccc(F)cc1	TDP1 cell CPT inconclusive, TGFb SMAD3 inh inconclusive, TDP1 cell noCPT 26µM
O=C(CCC(F)(F)F)N1CCC(CO)(CCc2ccccc2)CC1	none
O=S(=O)(NCc1ccccc1)c1ccc(NC(=S)NCc2ccco2)cc1	HepG2 tox 11.2µM, TDP1 cell CPT inconclusive, TGFb SMAD3 inh inconclusive, TDP1 cell noCPT 11.6µM
O=C1C(c2ccc(F)cc2)N(CCc2ccccc2)C(=O)CN1C1CCCCCC1 (stereo not drawn)	TDP1 cell CPT inconclusive, TDP1 cell noCPT 13µM (no result: HT1080-NT tox, HT1080 IDH1KD tx)
COc1ccccc1C(=O)OCc1cc(=O)n2ccsc2n1	none

High-throughput results from PubChem BioAssay.
